According to PubChem BioAssay AID504882 (Broad Institute, 2011):
Screen size: about 1,200 compounds; about 290 (24%) were called active. Not shown: some 9% with an inconclusive outcome. The rule behind the calls is not given here. Only a sample is shown. Entries with a potency or affinity are not part of this list.

test: LCL viability reduction – cell-based, plate reader, cherry-picks, set 2, cytotoxicity control, dose response (AID 504882); details: EBV lymphoblastoid cells (LCL) viability; series mostly up to 19.5 µM

Compound	outcome
Cc1ccc(S(=O)(=O)N[C@H](C(=O)N2CCC(C(=O)N[C@@H](CC(=O)O)C(=O)O)CC2)C(C)C)cc1	inactive
Cc1ccc(C(=O)Nc2ccc3c(c2)OCCO3)cc1	inactive
Cc1ccc(NC(=O)c2ccc3c(c2)OCCO3)nc1	inactive
COc1ccc(OC)c(NC(=O)COC(=O)COc2ccc(Nc3ccccc3)cc2)c1	inactive
Cc1cc(C)c(S(=O)(=O)N2CCN(C(=O)c3ccccc3OCc3c(C)noc3C)CC2)c(C)c1	inactive
O=C(NCc1ccccc1Cl)C1CCCN1S(=O)(=O)c1ccc(F)cc1 (stereo not drawn)	inactive
COc1ccc(C=NNc2nc3ccccc3s2)cc1	inactive
Cc1ccc(/C=C/c2nc3ccccc3s2)s1	inactive
N/C(=N\OC(=O)c1ccccc1)c1ccccn1	inactive
C[C@@H]1CN([C@@H](C)CO)S(=O)(=O)c2ccc(/C=C/c3ccccc3)cc2O[C@@H]1CN(C)Cc1ccc(C(=O)O)cc1	inactive
O=C(NC1=NCCS1)c1cc2ccccc2o1	inactive
COc1ccc(C(=O)Nc2nnc(SCC(=O)NC3CC3)s2)cc1	inactive
c1ccc(-c2cn3c4c(sc3n2)CCCC4)cc1	inactive
Cc1cc(C)n2nc(CC(=O)NC3CCCCCC3)nc2n1	inactive
COc1ccc2cc3c(N)nn(C(=O)c4cccc([N+](=O)[O-])c4)c3nc2c1	inactive
Cc1nc(SCC(=O)c2cccc([N+](=O)[O-])c2)n[nH]1	inactive
CCn1c(SC(C)C)nnc1-c1c[nH]c2ccccc12	inactive
CC(=O)c1cccc(NC(=O)Nc2ccc(C(=O)N3CCOCC3)cc2)c1	inactive
COc1ccc(-c2csc(Nc3cccc(C)n3)n2)cc1OC	inactive
CC[C@]1(C(=O)OC)[C@H]2C(=O)N(Cc3ccccc3)C(=O)[C@H]2[C@H]2CN=C(SCc3ccc(C#N)cc3)N21	inactive
COc1ccc(CN2C(=O)c3cccnc3C2Nc2cc(Cl)ccc2OC)cc1 (stereo not drawn)	inactive
Clc1ccc(-c2cn3nc4c(nc3n2)CCCC4)cc1	inactive
COCCn1c(SCCN2CCOCC2)nc2c1c(=O)[nH]c(=O)n2C	inactive

Compound	outcome
COc1cc2nc(N3CCN(C(=O)C4CCCO4)CC3)nc(N)c2cc1OC (stereo not drawn)	inactive
O=C(Nc1ccc2c(c1)C(=O)OC2)c1ccc(C(F)(F)F)cc1	inactive
C/C(=N\Nc1ccc(C(F)(F)F)cc1[N+](=O)[O-])C(C)C	inactive
COC(=O)c1ccc2nc(-c3cccc(N)c3)cn2c1	inactive
CCOC(=O)Nc1ccc2c(c1)N(C(=O)CN(C)C)c1ccccc1CC2	inactive
COc1ccc(-c2nc(C)ncc2-c2ccccc2)c(O)c1	inactive
c1ccc(OCCSc2nnc3sc4ccccc4n23)cc1	inactive
COc1ccc(N2C(=O)C(=O)/C(=C(/O)c3ccc(C)cc3)C2c2cccnc2)cc1 (stereo not drawn)	inactive
O=C1CCCCC1Sc1nnc(-c2ccc3c(c2)OCO3)o1 (stereo not drawn)	inactive
COc1ccc(NC(=O)c2cc3ccccc3oc2=O)cc1	inactive
COc1ccc(NC(=O)NCCN2CCc3ccccc3C2)cc1	inactive
N#Cc1c(NC(=O)CCCC(=O)O)sc2c1CCCCC2	inactive
COC(=O)c1c(NC(=O)c2nn(C)cc2Cl)sc2c1CCCC2	inactive
NC(=O)c1sc2nc3c(c(-c4ccccc4)c2c1N)CCC3	inactive
Cc1ccc(NC(=O)NNS(=O)(=O)c2ccc(Br)cc2)cc1	inactive
O=C(CSc1nc2ccccc2c(=O)n1CCCN1CCOCC1)Nc1ccc(Br)cc1	inactive
CC(C)(C)c1ccc(C(=O)N2CCC(=O)N(C(CO)Cc3ccccc3)CC2)cc1 (stereo not drawn)	inactive
O=C(N1CCOCC1)N1CCN(S(=O)(=O)c2ccc(Cl)cc2)C1	inactive
Cc1cccc(/C=N/NC(=O)CNc2cccc3ccccc23)n1	inactive
O=C(O)c1ccc(C=NNC(=O)c2cccc3ccccc23)cc1	inactive
COc1ccc(-c2[nH]ncc2/C=N\NS(=O)(=O)c2ccc(Cl)cc2)cc1	inactive
O=[N+]([O-])c1ccc(Cl)c(S(=O)(=O)NCC2CCCO2)c1 (stereo not drawn)	inactive
CCN(c1ccccc1)S(=O)(=O)c1ccc(Cl)c(NC(=O)Nc2ccc(Cl)cc2C#N)c1	inactive

Compound	outcome
CCOc1ccc(OCc2cccc(C(=O)N3CCCCCC3)c2)cc1	inactive
COc1ccc(C(=O)NCCN2CCOCC2)cc1[N+](=O)[O-]	inactive
COc1cccc(/C=C2\SC(=S)N(CCC(=O)NCCc3ccc(O)cc3)C2=O)c1	inactive
COc1ccc(C(=O)Nn2c(SCC(=O)c3ccc(Cl)cc3)nc3ccccc3c2=O)cc1	inactive
COc1ccc(C(=O)NCCNc2nc3cc(C)c(C)cc3cc2C)cc1	inactive
COc1ccc(-c2cc3c(=O)n(CC(=O)NCCCN4CCN(Cc5ccccc5)CC4)ncn3n2)cc1	inactive
Cc1cccc(C)c1Nc1nc2ccccc2o1	inactive
O=c1[nH]c(Nc2nc3ccccc3o2)nc2c1CCCC2	inactive
COc1ccc(-n2c(C)c(C(C)=O)c3cc(OC(C)=O)ccc32)cc1	inactive
CC(=O)Nc1ccc(OCCCNC(=O)c2c(-c3ccccc3)noc2C)cc1	inactive
COc1ccccc1NC(=O)Cn1nnc(-c2ccccc2NS(=O)(=O)c2ccccc2)n1	inactive
CCN(CC)Cc1cc(Nc2ccnc3cc(Cl)ccc23)ccc1O	inactive
O=C1CSC(=S)N1Cc1ccccc1	inactive
CC(=O)O[C@H]1CC[C@@]2(C)C(=CC[C@H]3[C@@H]4CC[C@H](C(C)=O)[C@@]4(C)CC[C@@H]32)C1	inactive
Cc1ccc(N=c2c([N+](=O)[O-])nn(-c3ccc4c(c3)OCCO4)n2O)cc1F	inactive
COCCNC(=O)C(=O)NCC1OCCN1C(=O)c1ccc(Cl)cc1 (stereo not drawn)	inactive
CCCn1c(C)cc(C(=O)COC(=O)c2ccc[nH]c2=O)c1C	inactive
COc1cc2oc(=O)cc(-c3ccc(-c4ccc(N(C)C)cc4)cc3)c2c(OC)c1OC	inactive
Cc1nn(CCCC(=O)Nc2cccnc2Cl)c(C)c1[N+](=O)[O-]	inactive
Cc1sc2nc(SCC(=O)OC(C)C)n(C)c(=O)c2c1C	inactive
COCCn1c(C)cc(C(=O)COC(=O)c2n[nH]c3ccccc23)c1C	inactive
Cc1nn(C(C)(C)C)c(C)c1/C=N/OC(=O)Nc1ccc(Cl)c(Cl)c1	inactive
